Test [1] is described as follows: NCI Yeast Anticancer Drug Screen. Data for the rad50 strain (AID 155).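 Also: 0% = growth of vehicle-only cultures of the same strain.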 The settings on record: S. cerevisiae rad50 strain growth inhibition, active compounds read high. Summed up:
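Cells are treated with compound, grown, and their growth is then scored against vehicle-only cultures of the same repair-deficient yeast strain.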

Test [2] can be described thus: NCI Yeast Anticancer Drug Screen. Data for the mec2-1 strain (AID 157). As to conditions: S. cerevisiae mec2-1 strain, active compounds read high. Summed up:
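Compounds were applied to mec2-1 yeast cells. Their growth was then compared with that of vehicle-treated cultures to give growth inhibition.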

A short description of test [3]: NCI Yeast Anticancer Drug Screen. Data for the sgs1 mgt1 strain (AID 161).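 Also: 0% = growth of cultures given vehicle only.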 As to conditions: S. cerevisiae sgs1 mgt1 strain, active compounds read high. An outline of the steps: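 Percent growth inhibition was derived by comparing compound-exposed mutant yeast with vehicle-exposed cultures. The strain carries alterations in DNA damage repair.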
Test [4] is described as follows: NCI Yeast Anticancer Drug Screen. Data for the cln2 rad14 strain (AID 165).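 Also: 0% = growth equal to vehicle treated cultures.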 The settings on record: S. cerevisiae cln2 rad14 strain, active compounds read high. Summed up:
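Strain: cln2 rad14 yeast, altered in cell cycle control and DNA damage repair. Read-out: growth inhibition vs vehicle.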

Test [5] can be described thus: NCI Yeast Anticancer Drug Screen. Data for the bub3 strain (AID 167). As to conditions: S. cerevisiae bub3 mutant strain, active compounds read high. An outline of the steps:
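Part of a panel of yeast mutants defective in DNA damage repair or cell cycle regulation. Each strain is grown with compound, and inhibition is calculated relative to solvent-treated cultures.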

Test [6] can be described thus: NCI Yeast Anticancer Drug Screen. Data for the mlh1 rad18 strain (AID 175). As to conditions: S. cerevisiae mlh1 rad18 strain growth inhibition, active compounds read high. Summed up:
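A repair-deficient yeast strain is exposed to test compound, and growth is scored relative to vehicle-treated controls.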

The mark [7] stands for this setting: at 5.0 µM (retest, dose inferred, filed as 0.5).
[8] abbreviates: at 50.0 µM (retest, dose inferred, filed as 5.0).

Compounds without any hit were thinned out: in the full panel of roughly 79,000, 15% have a hit. A number with no mark means an inactive call. The source made the active and inactive calls. Rule as the data show it: active = growth inhibition above about 70%; inactive = the rest.

Take `C[SH+]c1ccccc1N=Cc1ccccn1.C[SH+]c1ccccc1N=Cc1ccccn1.[Ni+2].[O-][Cl+3]([O-])([O-])[O-]`: the growth inhibition in test [1] (setting [7]) was -3%; in test [1] (setting [8]), 11%; in test [1] (at 50.0 µM), 99% (active); in test [2] (setting [7]), -5%; in test [2] (setting [8]), 5%; in test [2] (at 50.0 µM), 97.2% (active). Also, the growth inhibition in test [3] (setting [7]) was -1%; in test [3] (setting [8]), 12%; in test [3] (at 50.0 µM) it was 99.5% (active); in test [4] (setting [7]) it was 3%; in test [4] (setting [8]), 7%; in test [4] (at 50.0 µM), 58.2%. Moreover, the growth inhibition was -4% in test [5] (setting [7]); 2% in test [5] (setting [8]); 98.8% (active) in test [5] (at 50.0 µM); 1% in test [6] (setting [7]); 16% in test [6] (setting [8]); 98% (active) in test [6] (at 50.0 µM).

On to `CC(=O)NNc1ccccc1`, for which the growth inhibition was 6% in test [1] (setting [7]); 44% in test [1] (setting [8]); 62.5% in test [1] (at 50.0 µM); 2% in test [2] (setting [7]); 52% in test [2] (setting [8]); 66.2% in test [2] (at 50.0 µM). Moreover, the growth inhibition was 9% in test [3] (setting [7]); 53% in test [3] (setting [8]); 68.3% in test [3] (at 50.0 µM); 2% in test [4] (setting [7]); 65% in test [4] (setting [8]); 40% in test [4] (at 50.0 µM). Besides, the growth inhibition in test [5] (setting [7]) was 7%; in test [5] (setting [8]) it was 89% (active); in test [5] (at 50.0 µM), 87% (active); in test [6] (setting [7]), 14%; in test [6] (setting [8]) it was 84% (active); in test [6] (at 50.0 µM) it was 90.7% (active).

For `CC1=C/C(=C2/N=C(N(C)C)SS2)C(C)=N1`, the growth inhibition in test [1] (setting [7]) was 11%; in test [1] (setting [8]), 78% (active); in test [1] (at 50.0 µM), 13.2%; in test [2] (setting [7]), 1%; in test [2] (setting [8]), 48%; in test [2] (at 50.0 µM), -0.9%. Besides, the growth inhibition in test [3] (setting [7]) is 31%; in test [3] (setting [8]), 88% (active); in test [3] (at 50.0 µM), 8.85%; in test [4] (setting [7]) it was 9%; in test [4] (setting [8]) it was 48%; in test [4] (at 50.0 µM), 15.4%. The growth inhibition was 23% in test [5] (setting [7]); 66% in test [5] (setting [8]); 43.9% in test [5] (at 50.0 µM); 5% in test [6] (setting [7]); 71% (active) in test [6] (setting [8]); 16.7% in test [6] (at 50.0 µM).

With `CCCCCCCCCCCCCC(=O)[O][Hg][c]1ccccc1`, the growth inhibition in test [1] (setting [7]) was 99% (active); in test [1] (setting [8]), 93% (active); in test [1] (at 50.0 µM), 99.5% (active); in test [2] (setting [7]) it was 100% (active); in test [2] (setting [8]), 99% (active); in test [2] (at 50.0 µM) it was 99.6% (active). In addition, the growth inhibition was 100% (active) in test [3] (setting [7]); 99% (active) in test [3] (setting [8]); 99.6% (active) in test [3] (at 50.0 µM); 99% (active) in test [4] (setting [7]); 98% (active) in test [4] (setting [8]); 99.6% (active) in test [4] (at 50.0 µM). Further, the growth inhibition in test [5] (setting [7]) was 99% (active); in test [5] (setting [8]) it was 99% (active); in test [5] (at 50.0 µM), 99.5% (active); in test [6] (setting [7]), 99% (active); in test [6] (setting [8]), 99% (active); in test [6] (at 50.0 µM) it was 99.6% (active).

Consider `O=[N+]([O-])C=C([SH2+])[SH2+].O=[N+]([O-])C=C([SH2+])[SH2+].[Ni+2].c1ccc(C[P+](c2ccccc2)(c2ccccc2)c2ccccc2)cc1`, for which the growth inhibition in test [1] (setting [7]) was 3%; in test [1] (setting [8]) it was 44%; in test [1] (at 50.0 µM), 93.5% (active); in test [2] (setting [7]) it was 7%; in test [2] (setting [8]), 72% (active); in test [2] (at 50.0 µM), 97.7% (active). In addition, the growth inhibition in test [3] (setting [7]) was 5%; in test [3] (setting [8]), 52%; in test [3] (at 50.0 µM) it was 96.7% (active); in test [4] (setting [7]), -7%; in test [4] (setting [8]) it was 19%; in test [4] (at 50.0 µM), 87.8% (active). The growth inhibition is -1% in test [5] (setting [7]); 47% in test [5] (setting [8]); 96.2% (active) in test [5] (at 50.0 µM); 26% in test [6] (setting [7]); 83% (active) in test [6] (setting [8]); 93.3% (active) in test [6] (at 50.0 µM).

Regarding `CN1CCOC12CCC1(C)C(CCC3C4CCC(O)C4(C)CCC31)C2` (stereo not given), the growth inhibition in test [1] (setting [7]) is -11%; in test [1] (setting [8]), -5%; in test [1] (at 50.0 µM), 77.5% (active); in test [2] (setting [7]) it was -14%; in test [2] (setting [8]), -8%; in test [2] (at 50.0 µM), 5.8%. In addition, the growth inhibition in test [3] (setting [7]) is -7%; in test [3] (setting [8]), 9%; in test [3] (at 50.0 µM), 58%; in test [4] (setting [7]), 1%; in test [4] (setting [8]), 8%; in test [4] (at 50.0 µM), -6.75%. Further, the growth inhibition in test [5] (setting [7]) is -22%; in test [5] (setting [8]), -9%; in test [5] (at 50.0 µM) it was 4.75%; in test [6] (setting [7]) it was -12%; in test [6] (setting [8]), -12%; in test [6] (at 50.0 µM), 71.8% (active).

Consider `[Cl-].[Cl-].[Cl-].[O-]c1cccc2cccnc12.[O-]c1cccc2cccnc12.[O]=[Mo]`, for which the growth inhibition in test [1] (setting [7]) is 96% (active); in test [1] (setting [8]), 96% (active); in test [1] (at 50.0 µM), 87.5% (active); in test [2] (setting [7]) it was 73% (active); in test [2] (setting [8]), 73% (active); in test [2] (at 50.0 µM), 91.4% (active). The growth inhibition is 72% (active) in test [3] (setting [7]); 72% (active) in test [3] (setting [8]); 89.2% (active) in test [3] (at 50.0 µM); 96% (active) in test [4] (setting [7]); 96% (active) in test [4] (setting [8]); 88.6% (active) in test [4] (at 50.0 µM). Besides, the growth inhibition in test [5] (setting [7]) was 64%; in test [5] (setting [8]), 64%; in test [5] (at 50.0 µM), 90.4% (active); in test [6] (setting [7]) it was 72% (active); in test [6] (setting [8]) it was 72% (active); in test [6] (at 50.0 µM), 87.7% (active).

`COC([CH2][Hg])CN1C(=O)c2cc(C)c(C)cc2C1=O` (stereo not given): the growth inhibition in test [1] (setting [7]) was 99% (active); in test [1] (setting [8]), 99% (active); in test [1] (at 50.0 µM), 99.3% (active); in test [2] (setting [7]), 100% (active); in test [2] (setting [8]) it was 100% (active); in test [2] (at 50.0 µM), 99.7% (active). Besides, the growth inhibition in test [3] (setting [7]) is 100% (active); in test [3] (setting [8]), 100% (active); in test [3] (at 50.0 µM), 99.6% (active); in test [4] (setting [7]), 99% (active); in test [4] (setting [8]) it was 99% (active); in test [4] (at 50.0 µM), 98.3% (active). The growth inhibition in test [5] (setting [7]) was 99% (active); in test [5] (setting [8]) it was 99% (active); in test [5] (at 50.0 µM), 98.7% (active); in test [6] (setting [7]), 99% (active); in test [6] (setting [8]) it was 99% (active); in test [6] (at 50.0 µM), 99.3% (active).

Regarding `CCOC(=O)c1ccc(NP(=O)(Oc2ccccc2)Oc2ccccc2)cc1`, the growth inhibition in test [1] (setting [7]) was -4%; in test [1] (setting [8]), 49%; in test [1] (at 50.0 µM), 64.8%; in test [2] (setting [7]) it was 18%; in test [2] (setting [8]) it was 75% (active); in test [2] (at 50.0 µM) it was 52.9%. Besides, the growth inhibition in test [3] (setting [7]) is -18%; in test [3] (setting [8]) it was 66%; in test [3] (at 50.0 µM) it was 64.7%; in test [4] (setting [7]), -10%; in test [4] (setting [8]), 56%; in test [4] (at 50.0 µM), 69.2%. In addition, the growth inhibition in test [5] (setting [7]) was -6%; in test [5] (setting [8]), 89% (active); in test [5] (at 50.0 µM), 59.5%; in test [6] (setting [7]) it was 24%; in test [6] (setting [8]), 88% (active); in test [6] (at 50.0 µM), 77.8% (active).

On to `COC1CC2C=C(C)/C=C/C=C/C(=O)NC(c3ccccc3)C/C=C/CCC(O)CC(=O)C2=C1O` (stereo not given), for which the growth inhibition in test [1] (setting [7]) is 97% (active); in test [1] (setting [8]), 99% (active); in test [1] (at 50.0 µM) it was 91.5% (active); in test [2] (setting [7]), 98% (active); in test [2] (setting [8]), 99% (active); in test [2] (at 50.0 µM), 92.8% (active). Besides, the growth inhibition in test [3] (setting [7]) was 99% (active); in test [3] (setting [8]), 99% (active); in test [3] (at 50.0 µM), 92.5% (active); in test [4] (setting [7]), 98% (active); in test [4] (setting [8]) it was 99% (active); in test [4] (at 50.0 µM), 91.3% (active). For the same compound, the growth inhibition was 99% (active) in test [5] (setting [7]); 99% (active) in test [5] (setting [8]); 88.7% (active) in test [5] (at 50.0 µM); 98% (active) in test [6] (setting [7]); 99% (active) in test [6] (setting [8]); 91.7% (active) in test [6] (at 50.0 µM).

These data come from PubChem BioAssay (NCI).
